# Measurements reported in PubChem BioAssay AID651821 (The Scripps Research Institute Molecular Screening Center, 2012).
# The campaign covered roughly 370,000 compounds. About 4,700 (1.3%) were called active. The sample holds actives, similar compounds and a random draw of the others, so the mix is not that of the screen. A number with no mark means an inactive call.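 The calls were made as follows: active = inhibition above the plate cutoff, the mean of all test compounds on that plate plus 3 SD (cut at about 35% in these data); inactive = the rest.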
# Experiment: small molecules binding CAG repeat RNA – biochemical, fluorescence, primary screen (AID 651821);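 also: 0% = DMSO alone and 100% = 100 µM mitoxantrone as full dye displacement; higher means more dye released from RNA so lower well fluorescence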
# Settings: r(CAG) RNA repeat, TO-PRO-1 dye displacement fluorescence; at 3 µM; hits give high values
row,SMILES,inhibition
1,Cc1ccc(Cc2nnc(SCC(=O)Nc3ccccc3C)[nH]c2=O)cc1,15.2%
2,O=C(NCc1ccccc1)[C@@H]1CCCN1C(=O)[C@H]1CCCN1C(=O)c1cccc(Cl)c1,-1.13%
3,CN(C(=O)COC(=O)c1cc(-c2ccco2)nc2ccccc12)C1CCS(=O)(=O)C1 (stereo not drawn),42.3% (active)
4,CC(C)c1ccc(CC(=O)N2CCC2(C)C(=O)NS(=O)(=O)c2ccc(C(C)(C)C)cc2)cc1 (stereo not drawn),71% (active)
5,CN(C)c1ccc(NC(=O)NC2CCCCN(Cc3ccc(Cl)cc3)C2=O)cc1 (stereo not drawn),5.29%
6,Nn1c(SCC(=O)N2c3ccccc3Sc3ccccc32)nnc1-c1n[nH]c2c1CCC2,12.9%
7,Cc1ccc(-n2c(COc3ccccc3)nnc2SCC(=O)Nc2ccc3c(c2)OCCO3)cc1,7.21%
8,C/C=C/C(=O)OCC(=O)Nc1ccc(F)cc1Cl,4.85%
9,COc1ccccc1C(=O)CSc1nnc(-c2ccccn2)n1-c1ccccc1,5.14%
10,Cc1ccc(C(=O)/C=C/Nc2ccc(S(=O)(=O)Nc3onc(C)c3C)cc2)cc1,48.3% (active)
11,COC(=O)c1sccc1NS(=O)(=O)c1ccc(F)cc1F,1.91%
12,CN(CCc1ccccc1)C(=O)c1cccc(NC(=O)Cc2ccc([N+](=O)[O-])cc2)c1,1.94%
13,COc1ccc(S(=O)(=O)NCC(c2ccc(C)cc2)N2CCN(C)CC2)cc1OC (stereo not drawn),-10.5%
14,CCCCN1C(=O)C(=O)N(CC(=O)Nc2cccc(C(C)=O)c2)C1=O,4.35%
15,Cc1ccc(N)cc1CN1CCN(c2ncc(Cc3ccccc3)cn2)CC1,3.17%
16,CCCNC(=O)Nc1ccc2c(c1)C(=O)N(C)[C@H]1CC[C@H](CC(=O)NCC3CCCCC3)O[C@@H]1CO2,2.13%
17,O=C(NCC1CCCO1)/C(=C/c1ccc(Cl)cc1)NC(=O)c1ccccc1 (stereo not drawn),-2.17%
18,Cc1ccccc1C(=O)N1CCC(C(=O)Oc2ccc(C#N)cc2)CC1,-7.52%
19,COc1cc(/C=C/C(=O)O)cc(S(=O)(=O)Nc2ccccc2SC)c1OC,8.56%
20,COC(=O)C1CN(Cc2ccc(F)cc2)CCS(=O)(=O)N1Cc1ccc(Cl)cc1 (stereo not drawn),2.48%
21,COc1cccc(/C=C2\CC3(OC(C)=O)CCCN2C3)c1 (stereo not drawn),0.45%

row,SMILES,inhibition
1,Cc1cccc(C)c1NC(=O)C(c1ccc(C(F)(F)F)cc1)n1c(=O)c(-c2ccco2)nc2ccccc21 (stereo not drawn),34.8% (active)
2,CCCCCCCCN1C(=O)[C@@H](CC(=O)NCc2ccc(C)o2)C[C@@]2(C(=O)OC)C1=C[C@H](C(C)(C)C)O[C@@H]2C,1.42%
3,Cc1nn2c(c1-c1ccccc1)N=C(c1ccco1)CC2c1ccccc1 (stereo not drawn),11.8%
4,O=C(c1cc(-c2ccco2)nc2ccccc12)N(Cc1nnc(-c2ccc(Cl)cc2)o1)C1CC1,8.3%
5,Nc1[nH]c(C(=O)c2ccccc2)c(-c2ccc(Cl)cc2Cl)c1C(=O)c1ccccc1,5.66%
6,COc1ccccc1OC(C)C(=O)Nc1ccc(S(=O)(=O)Nc2nccs2)cc1 (stereo not drawn),19.7%
7,CC(=O)N(c1ccc2oc(=O)sc2c1)S(=O)(=O)c1ccc(C)cc1,42.4% (active)
8,O=C(CSc1nnc(-c2ccccn2)n1-c1ccc(Cl)cc1)Nc1ccccc1-c1ccccc1,8.25%
9,Cc1ccc(-n2c(SCC(=O)Nc3ccc(S(=O)(=O)Nc4nccs4)cc3)nnc2-c2cccnc2)cc1,60.1% (active)
10,CC(Sc1ncnc2c1cnn2-c1ccccc1)C(=O)Nc1ccc(N2CCOCC2)cc1 (stereo not drawn),5.83%
11,Cc1cccc(NS(=O)(=O)c2ccc(C)c(C(=O)NCC(c3ccccc3)N(C)C)c2)c1 (stereo not drawn),-4.14%
12,COC(=O)c1cccc(Cn2ccc3ccc(-c4ccc5ccn(C(=O)C6CCCCC6)c5c4)cc32)c1,12.2%
13,COCc1nnc(NC(=O)CS(=O)(=O)Cc2ccccc2)s1,4.38%
14,C[C@H]1CCC/C=C/C(=O)c2c(O)cc(O)cc2CC(=O)O1,6.03%
15,COC(=O)[C@]12C[C@H](CC(=O)N3CCN(C(=O)C4CC4)CC3)C(=O)N(CCC3=CCCCC3)C1=C[C@H](C(C)C)O[C@@H]2C1CC1,3.85%
16,COc1ccc(Cn2cc(CN3[C@@H](CC(C)C)COc4cc(Br)ccc4S3(=O)=O)nn2)cc1,2.72%
17,CCOc1ccc(OCCSc2nc3ccccc3n2CC(=O)O)cc1,7.86%
18,COC(=O)[C@]1(Cc2ccccc2)NC=C(C(=O)c2ccccc2)[C@@H]1c1cccc(OC)c1,4.57%
19,CCCCCCCCNS(=O)(=O)/C=C/c1cc(C)ccc1CNC(=O)OC(C)(C)C,5.11%
20,O=C(CSc1nnc(-c2cccs2)n1Cc1ccco1)c1ccc2c(c1)OCO2,2.71%
21,CC(=O)Nc1ccc(S(=O)(=O)NCCc2ccccc2)cc1,-3.69%

row,SMILES,inhibition
1,NC(=O)c1c(Nc2nc3c(F)cccc3s2)sc2c1CCCC2,52.5% (active)
2,Nc1cccc(-c2cncc(N3CCN(Cc4ccccn4)CC3)n2)c1,2.15%
3,CCCCCCN1CCS(=O)(=O)N(Cc2ccc(C(F)(F)F)cc2)C(C(=O)OC)C1 (stereo not drawn),0.66%
4,C=CCOC/C=C/C#CCN(CC=C)Cc1ccc(OC)cc1OC,-2.46%
5,CCc1nnc(NC(=O)CSc2nnnn2-c2cccc(C(C)=O)c2)s1,-0.71%
6,COC(=O)C1CN(CCc2ccccc2)CCS(=O)(=O)N1Cc1cccc(Cl)c1 (stereo not drawn),1.15%
7,Cc1ccc(SC(CC(=O)c2ccc(C(C)(C)C)cc2)C(=O)O)cc1 (stereo not drawn),42.9% (active)
8,O=C1Nc2ccccc2C1=NN=Cc1ccco1,3.21%
9,COc1ccc(Cl)cc1-n1c(=S)sc2c(=O)n(-c3ccc(F)cc3)c(SCC(=O)O)nc21,40.9% (active)
10,COc1ccccc1C(=O)NC(CCSC)C(=O)NNC(=O)c1ccccc1C (stereo not drawn),-5.48%
11,O=C(NC1CCCCN(Cc2ccc(Cl)cc2)C1=O)c1ccc(Br)cc1 (stereo not drawn),2.36%
12,O=C(NC1CCC1)c1ccc(C#CC2CC2)cn1,4.07%
13,COCc1cc(N2CCN(C(=O)OC(C)(C)C)C[C@@H]2C)ccc1N1CCN(Cc2ccccc2)[C@H](C)C1,3.76%
14,Cc1ccccc1CN1CCCCC(NC(=O)c2cccc(C#N)c2)C1=O (stereo not drawn),3.06%
15,CN(C)[C@H]1CCN(c2cccc3c2S(=O)(=O)N2CC[C@H](C2)O3)C1,1.39%
16,COC(=O)C[C@@H]1CC[C@H]2[C@@H](COc3ccc(NS(=O)(=O)CC(F)(F)F)cc3C(=O)N2C)O1,2.52%
17,CC1(C(=O)NS(=O)(=O)c2cccs2)CCN1C(=O)Cc1ccc(-c2ccccc2)cc1 (stereo not drawn),40.2% (active)
18,O=C(C1=C(O)C(=O)N(c2ncccn2)C1c1cccs1)c1ccco1 (stereo not drawn),-0.3%
19,CC1=CC=CC2=N/C(=N\S(=O)(=O)c3ccc(F)cc3F)c3ccccc3CN12,-1.16%
20,CC1CCCCN1S(=O)(=O)c1ccc(S(=O)(=O)N(CC(=O)Nc2ccccc2)Cc2cccs2)cc1 (stereo not drawn),2.51%
21,COC(=O)c1sccc1NC(=O)CSc1ccccc1NS(=O)(=O)c1cc(Cl)ccc1Cl,59.2% (active)

row,SMILES,inhibition
1,C=CCN1[C@H](CC(C)C)COc2cccc(N3CCCC3)c2S1(=O)=O,8.14%
2,Cc1ccc(NC(=O)N2CCC(c3nc4c(nnn4Cc4c(F)cccc4Cl)c(=O)[nH]3)CC2)cc1,3.25%
3,CSc1nnc(NC(=O)c2nc(S(=O)(=O)Cc3ccc(C)cc3)ncc2Cl)s1,42.9% (active)
4,CN(C(=O)CSc1nnc(Nc2ccccc2)s1)C1CCS(=O)(=O)C1 (stereo not drawn),0.39%
5,C/C(Cc1ccccc1)=N\NC(=O)CNC(=O)c1cccc(Br)c1,1.32%
6,N#Cc1c(-c2cccs2)nc(SCC(=O)c2ccc(Br)cc2)[nH]c1=O,76% (active)
7,COc1cc(OC)c(C(=O)NNC(=O)c2ccc(NS(=O)(=O)c3cccs3)cc2)cc1OC,8.73%
8,C#CCN([C@@H](C)C(=O)OCC)S(=O)(=O)c1ccc(Br)cc1F,2.12%
9,CCOC(=O)C1=CC[C@@H](c2ccccc2)N(S(=O)(=O)c2ccc(C)cc2)[C@H]1c1cccc(OC)c1,7.08%
10,Cc1ccc(C(=O)Nc2c(C#N)c(C)c(C)n2Cc2ccccc2)cc1,0.41%
11,COc1ccc(CN2C/C(=C/c3ccccc3)N3C(=O)C[C@@H](c4ccccc4)N=C23)c(OC)c1,2.75%
12,CC(=O)Nc1ccc(CN2CCC(Oc3ccc(C(=O)N4CCCC4)cc3)CC2)cc1,-7.88%
13,CCOC(=O)CSc1nncc2ccc(OC)c(OC)c12,-1.96%
14,O=C(COC(=O)c1ccc(O)cc1O)NNC(=O)c1cccs1,1.41%
15,COc1cc(NC(=O)c2ccccc2NS(=O)(=O)c2ccc(Cl)s2)cc(OC)c1,84.6% (active)
16,Cc1ccc(-n2ncc3c(Nc4cccc(C(=O)O)c4)ncnc32)cc1,40.9% (active)
17,O=C(Nc1nncs1)c1cccc(S(=O)(=O)N2CCCCC2)c1,0.89%
18,O=C(Nc1nnc(-c2ccccc2)o1)c1cccc(S(=O)(=O)N2CCOCC2)c1,8.5%
19,Cc1ccc(-c2nc3c(C)cc(Br)cn3c2Cc2ccccc2)cc1,10.3%
20,CCCc1cc(=O)[nH]c(SCC(=O)Nc2sc3c(c2C#N)CCCC3)n1,40.9% (active)
